PubChem BioAssay
Activity calls are given as the source filed them.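 Rule for the calls: active = at least 20% inhibition of 6-phosphogluconate dehydrogenase activity; inactive = the rest.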

Molecular target: 6-phosphogluconate dehydrogenase, decarboxylating (Homo sapiens) (UniProt P52209)
Test: 6PGD enzyme inhibitors, primary screen, biochemical, human, recombinant enzyme, NADPH absorbance (AID 1159550)
Details: recombinant 6PGD, NADPH absorbance 341 nm; at 10 µM; stronger effect = higher value

6-phosphogluconate dehydrogenase, decarboxylating (Homo sapiens), sequence (P52209 whole entry, looked up): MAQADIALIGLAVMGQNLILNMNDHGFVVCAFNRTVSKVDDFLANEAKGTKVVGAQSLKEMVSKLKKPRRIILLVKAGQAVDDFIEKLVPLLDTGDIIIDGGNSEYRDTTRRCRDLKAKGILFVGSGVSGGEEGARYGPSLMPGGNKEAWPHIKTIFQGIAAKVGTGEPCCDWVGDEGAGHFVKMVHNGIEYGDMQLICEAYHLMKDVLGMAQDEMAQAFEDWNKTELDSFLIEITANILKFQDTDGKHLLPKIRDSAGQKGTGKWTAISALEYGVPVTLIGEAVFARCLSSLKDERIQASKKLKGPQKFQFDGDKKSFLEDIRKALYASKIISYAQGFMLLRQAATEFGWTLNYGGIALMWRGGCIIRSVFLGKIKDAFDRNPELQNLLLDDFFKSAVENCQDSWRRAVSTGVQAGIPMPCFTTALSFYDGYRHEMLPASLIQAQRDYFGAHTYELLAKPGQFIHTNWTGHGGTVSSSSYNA

Structure (SMILES)	inhibition
CO[C@H]1[C@H](O)[C@H](O[C@H]2CC[C@]3(C)C4CC[C@]5(C)[C@@H](C6=CC(=O)OC6)CC[C@]5(O)C4CC[C@@H]3C2)O[C@@H](C)[C@@H]1O (some centres not stated)	11.3% (inactive)
CCOP(=S)(OCC)SCCSCC	3.96% (inactive)
CC1(C)[C@H](O)CC(=O)[C@@]2(C)[C@@H]1CC(=O)[C@]1(C)[C@H]2CC[C@@]2(C)[C@H](c3ccoc3)OC(=O)[C@H]3O[C@]321	8.09% (inactive)
CCC(=O)Nc1ccc(Cl)c(Cl)c1	-20.3% (inactive)
CNC(=O)O/N=C(/C)SC	-23.1% (inactive)
C[C@]12CCC(=O)C=C1CCc1ccc(O)cc12	-3.52% (inactive)
C[C@]12CCC3C(CC[C@H]4C[C@@H](Cl)CC[C@]34C)C1CCC2=O (some centres not stated)	-16.8% (inactive)
ClC1=C(Cl)[C@@]2(Cl)[C@@H]3[C@H]4C[C@@H]([C@H]5O[C@@H]45)[C@H]3[C@@]1(Cl)C2(Cl)Cl	-14% (inactive)
C=C(C)[C@H]1Cc2c(ccc3c(=O)c4c(oc23)COc2cc(OC)c(OC)cc2-4)O1	-6.24% (inactive)
CCc1cccc(CC)c1N(COC)C(=O)CCl	-1.98% (inactive)
COC1C(O)C(O[C@H]2CC[C@]3(C=O)C4C(OC(C)=O)C[C@]5(C)[C@@H](C6=CC(=O)OC6)CC[C@]5(O)C4CC[C@]3(O)C2)OC(C)C1OC(C)=O (some centres not stated)	10.3% (inactive)
OC1C[C@H]2CCC[C@@H](C1)N2Cc1ccccc1 (some centres not stated)	1.32% (inactive)
ClC(Cl)=C(c1ccc(Cl)cc1)c1ccc(Cl)cc1	-15% (inactive)
CC(C)N(C(=O)CCl)c1ccccc1	-9.5% (inactive)
CNC(=O)O/N=C/C(C)(C)SC	-1.92% (inactive)
CN[C@@H](Cc1c[nH]c2ccccc12)C(=O)O	8.96% (inactive)

Structure (SMILES)	inhibition
CCCCSP(=O)(SCCCC)SCCCC	10.6% (inactive)
COP(=O)(OC)OC(Br)C(Cl)(Cl)Br (configuration not stated)	-10.9% (inactive)
C=C1[C@@H]2CC[C@H]3[C@]4(C)C[C@H](O[C@@H]5O[C@H](CO)[C@@H](OS(=O)(=O)O)[C@H](OS(=O)(=O)O)[C@H]5OC(=O)CC(C)C)C[C@@H](C(=O)O)[C@H]4CC[C@]3(C2)[C@H]1O	5.29% (inactive)
CC(=O)OC1CC2(C)C(c3ccoc3)CC3OC32C2(C)C(=O)C(O)=C3C(C)(C)C(=O)C=CC3(C)C12 (configuration not stated)	9.52% (inactive)
CNC(=O)Oc1cccc2c1OC(C)(C)O2	-4.88% (inactive)
COc1ccc(C(c2ccc(OC)cc2)C(Cl)(Cl)Cl)cc1	-1.01% (inactive)
C[C@@H]1OC(O[C@H]2CC[C@]3(C=O)[C@H]4CC[C@]5(C)C(C6=CC(=O)OC6)CC[C@]5(O)[C@@H]4CC[C@]3(O)C2)[C@H](O)[C@H](O)[C@H]1O (some centres not stated)	2.25% (inactive)
CC(C)OC(=O)Nc1cccc(Cl)c1	-6.1% (inactive)
C#CCOS(=O)OC1CCCCC1Oc1ccc(C(C)(C)C)cc1 (configuration not stated)	-21.1% (inactive)
C[C@]12CC[C@H](O)C[C@H]1CC[C@@H]1[C@@H]2[C@H](O)C[C@]2(C)[C@@H](C3=CC(=O)OC3)CC[C@]12O	11.1% (inactive)
CCC(C)C(=O)c1c(O)c(C)c2oc3c(C)c(O)c(C(=O)C(C)CC)c(O)c3c2c1O (configuration not stated)	4.14% (inactive)
C[C@H]1CC[C@]2(NC1)O[C@H]1C[C@H]3[C@@H]4CC[C@H]5C[C@@H](O[C@@H]6O[C@H](CO)[C@H](O[C@@H]7O[C@H](CO)[C@@H](O)[C@H](O[C@@H]8OC[C@@H](O)[C@H](O)[C@H]8O)[C@H]7O[C@@H]7O[C@H](CO)[C@@H](O)[C@H](O)[C@H]7O)[C@H](O)[C@H]6O)CC[C@]5(C)[C@H]4CC[C@]3(C)[C@H]1[C@@H]2C	1.84% (inactive)
C=C1C([C@]2(C)C(CC(=O)OC)[C@@](C)(COC(C)=O)OC(=O)C[C@@H]2OC(C)=O)[C@@H](OC=O)[C@H](OC(=O)C(OC(C)=O)C(C)CC)[C@@]2(C)[C@H](c3ccoc3)CC(=O)C12O (some centres not stated)	-6.98% (inactive)
C[C@]12CC[C@@H](OS(=O)(=O)O)C[C@@H]1CC[C@@H]1[C@@H]2CC[C@]2(C)C(=O)CC[C@@H]12	5.35% (inactive)
CN1C2C[C@H](OC(=O)[C@H](CO)c3ccccc3)CC1[C@@H](O)C2 (some centres not stated)	-3.17% (inactive)
CC1(C)C(O)CC(O)C2(C)C1CC(O)C1(C)C2CCC2(C)C(c3ccoc3)OC(=O)C3OC321 (configuration not stated)	-7.21% (inactive)
